HT1080 IDH1KD tx – HT-1080 IDH1 knockdown cell toxicity (counter line) | Potency, µM (top dose mostly 46.1 µM), for the others: at the highest dose activity, negative = toxicity, usual class: cytotoxic | 360,000 compounds, 2% hits | AID 686971 | HT-1080 IDH1 knockdown viability, ATP luminescence, 48 h;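 also: 0% = DMSO wells and -100% = cell-free medium wells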
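Cytotoxicity counter-line: IDH1KD HT-1080, 48 h, CellTiter-Glo. Curves classed by r2, magnitude and activity.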
TGFb SMAD3 inh – blocks TGF-b signaling. HepG2 CAGA-GFP TGF-b/SMAD3 reporter, GFP fluorescence, 18 h; TGF-beta stimulated, 500 pg/mL final. Potency, µM (top dose mostly 46.1 µM), without a hit: top-dose activity, negative = inhibition, hits mostly inhibitors. 410,000 compounds, 1.2% hits. AID 588855; also: % is scaled to controls: 0 for no effect and ±100 for the full control effect; nearly all actives have a fitted effect of over 65% in size
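TGF-beta reporter screen: HEPG2 CAGA-GFP, 1% FBS, 500 pg/mL TGF-beta final, 18 h; per-cell GFP summed per well; curves fitted and categorized by class.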
KB-V1 cytotox – kills drug-selected multidrug resistant KB-V1 cells | Potency, µM (highest dose often 46.1 µM), usual class: cytotoxic | 400,000 compounds, 3.4% hits | KB-V1 MDR cells viability, CellTiter-Glo, 72 h | AID 1347076; also: % is scaled to controls: 0 for no effect and ±100 for the full control effect; nearly all actives have a fitted effect of over 60% in size
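Cytotoxicity toward P-gp-expressing KB-V1 cells was determined as loss of CellTiter-Glo luminescence after 72 h at 37 degrees C. Compounds were tested in quantitative HTS format across a concentration range, with curves fitted to normalized data.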
HepG2 viability – counter-screen for TGF-b inhibitors: cytotoxicity in HepG2 cells; Potency, µM (highest dose often 46.1 µM), inactives show at the top dose activity change, negative = cytotoxicity, usual class: cytotoxic; HepG2 CAGA-GFP viability, ATP luminescence, 18 h; AID 588856; 410,000 compounds, 0.76% hits
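CellTiter-Glo luminescence gave cytotoxicity after 18 hours at 37 degrees C. The cells were HepG2 CAGA-GFP in 1% FBS DMEM, stimulated with 500 pg/mL TGF-beta after compound addition. %Activity was normalised to no-cell wells (complete cell-killing) and DMSO (no toxicity), and curves were fitted and classified.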
KB-3-1 cytotox – KB-3-1 parental cell cytotoxicity. 400,000 compounds, 1.4% hits. Potency, µM (highest dose often 46.1 µM), most hits filed as cytotoxic. KB-3-1 viability, CellTiter-Glo ATP luminescence, 72 h. AID 1347075; also: % is scaled to controls: 0 for no effect and ±100 for the full control effect; nearly all actives have a fitted effect of over 60% in size
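KB-3-1 parental drug-naive adenocarcinoma cells in DMEM/10% FBS, incubated 72 h at 37 C with pin-transferred compounds across a concentration series. Viability by CellTiter-Glo luminescence; concentration-response curves fitted after normalization.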
HT1080-NT tox – kills 2HG-producing HT-1080-NT fibrosarcoma cells; HT-1080-NT fibrosarcoma viability, CellTiter-Glo ATP luminescence, 48 h; Potency, µM (top dose mostly 46.1 µM), without a hit: top-dose activity, negative = less viability, most hits filed as cytotoxic; 360,000 compounds, 1.6% hits; AID 686970;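 also: NT is the 2HG producing partner of a matched IDH1 knockdown line; 0% = DMSO-treated cells and -100% = media-only wells without cells; nearly all actives have a fitted effect of over 55% in size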
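Toxicity toward the 2HG-producing NT line was scored as %Activity, normalised to DMSO and no-cell wells, from CellTiter-Glo luminescence after 48 hours' treatment.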
Starred values were filed as active, the others as inactive. Rows were chosen to be rich in hits. Some 6.6% of all compounds tested hit in one or more screens of this group. Calls follow the shape of the dose curve; as a rule, active = well fitted curve in the direction sought with a large enough effect; inconclusive = small, poorly fitted or top-dose-only effect, or another doubt; inactive = no such curve, though single readings can be large; an effect the other way counts as inactive or inconclusive. Potency is read from the fitted curve at half-maximal effect.

Results for COc1ccc(Cn2c(SCc3ccc(C(=O)NC(C)C)cc3)nc3cccnc32)cc1 ?
TGFb SMAD3 inh: -29%; KB-V1 cytotox: inactive; HepG2 viability: -43%; KB-3-1 cytotox: inactive

What do the screens show for `CCCOc1ccc(/C=N/Nc2ccc(C(=O)O)cc2)c(OCCC)c1`?
HT1080 IDH1KD tx: inconclusive; TGFb SMAD3 inh: 0%; KB-V1 cytotox: inactive; HepG2 viability: 1%; KB-3-1 cytotox: inactive; HT1080-NT tox: -21%

How did O=C(NCCc1ccccc1Cl)c1cc2ccccn2n1 do in these assays?
TGFb SMAD3 inh: 0%; KB-V1 cytotox: inactive; HepG2 viability: -22%; KB-3-1 cytotox: inactive

What do the screens show for `C[C@H](NC(=O)c1nc[nH]c1C(=O)N[C@@H](Cc1ccccc1)C(=O)OC(C)(C)C)C(=O)OC(C)(C)C`?
HT1080 IDH1KD tx: inconclusive; TGFb SMAD3 inh: inconclusive; KB-V1 cytotox: inconclusive; HepG2 viability: 16µM*; KB-3-1 cytotox: inconclusive; HT1080-NT tox: inconclusive

How did CCc1ccc(N(C(=O)c2snc(C(N)=O)c2N)C(C(=O)NC2CCCC2)c2ccco2)cc1 (centres undefined) do in these assays?
HT1080 IDH1KD tx: inconclusive; TGFb SMAD3 inh: inconclusive; KB-V1 cytotox: 23µM*; HepG2 viability: -18%; KB-3-1 cytotox: inconclusive; HT1080-NT tox: inconclusive

Results for Cc1ccc(NC(=O)Cn2nnc(-c3ccccc3NC(=O)c3cccs3)n2)cc1 ?
HT1080 IDH1KD tx: 1.2µM*; TGFb SMAD3 inh: -6%; KB-V1 cytotox: 1.3µM*; HepG2 viability: -5%; KB-3-1 cytotox: 1µM*; HT1080-NT tox: 1.2µM*

Results for Cc1c(Cl)cccc1-n1ncc(C(=O)Nc2ccc(F)cc2F)c1C1CCN(C(=O)OC(C)(C)C)CC1 ?
TGFb SMAD3 inh: inconclusive; KB-V1 cytotox: inconclusive; HepG2 viability: -8%; KB-3-1 cytotox: inactive

How did COc1ccc(-c2csc(NC(=S)NC(=O)/C=C/c3ccco3)n2)cc1OC do in these assays?
HT1080 IDH1KD tx: 18µM*; TGFb SMAD3 inh: 10%; KB-V1 cytotox: 6.5µM*; HepG2 viability: -27%; KB-3-1 cytotox: 7.3µM*; HT1080-NT tox: 12µM*

How did CCC1CC=CC2C1C(=O)N(Cc1ccccc1)C2c1ccoc1 (centres undefined) do in these assays?
TGFb SMAD3 inh: 10µM*; HepG2 viability: -100%

What do the screens show for `CCc1ccc(N2C(=O)CS(=O)(=O)C23C(=O)N(Cc2ccccc2)c2ccccc23)cc1` (centres undefined)?
TGFb SMAD3 inh: 9%; KB-V1 cytotox: inactive; HepG2 viability: 2%; KB-3-1 cytotox: inactive

Results for COc1ccc(NC(=O)c2ccc(Cl)c(S(=O)(=O)N3CCc4ccccc4C3)c2)cn1 ?
HT1080 IDH1KD tx: -12%; TGFb SMAD3 inh: -21%; KB-V1 cytotox: 4.6µM*; HepG2 viability: -2%; KB-3-1 cytotox: inactive; HT1080-NT tox: -24%

What do the screens show for `COC(=O)c1ccccc1NC(=O)c1ccc(Cn2cc(Cl)cn2)o1`?
HT1080 IDH1KD tx: 21µM*; TGFb SMAD3 inh: -1%; KB-V1 cytotox: inactive; HepG2 viability: -12%; KB-3-1 cytotox: inactive; HT1080-NT tox: inconclusive

What do the screens show for `CCOc1cc(C(=O)Nc2ccc3c4c(cccc24)C(=O)N3CC)cc(OCC)c1OCC`?
HT1080 IDH1KD tx: -25%; TGFb SMAD3 inh: -3%; KB-V1 cytotox: 9.2µM*; HepG2 viability: -16%; KB-3-1 cytotox: inactive; HT1080-NT tox: -29%

How did COc1ccc(NC(=O)N2CCc3c([nH]c4ccc(OC)cc34)C2c2ccc(OC)cc2)cc1 (centres undefined) do in these assays?
TGFb SMAD3 inh: -16%; KB-V1 cytotox: inactive; HepG2 viability: -13%; KB-3-1 cytotox: inactive

Results for Cc1ccc(C)c(N2CCN(C(=O)c3cc(S(=O)(=O)N4CCCC4)c[nH]3)CC2)c1 ?
TGFb SMAD3 inh: inconclusive; HepG2 viability: -17%

Results for CCN(C(=O)CSc1ncccn1)c1cccc2ccccc12 ?
HT1080 IDH1KD tx: 10%; TGFb SMAD3 inh: 0%; KB-V1 cytotox: inactive; HepG2 viability: 0%; KB-3-1 cytotox: inactive; HT1080-NT tox: -2%

Assay outcomes deposited in PubChem BioAssay by National Center for Advancing Translational Sciences (NCATS).
